For some assays here: Measured potencies and affinities stand elsewhere. Activity calls are given as the source filed them. Unless noted, how the calls were made is not given here.
Key:
[1] = antimalarial activity against Dd2 strain (AID 2302;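 active means growth inhibition above 50% at the single 2 µM test dose, taken to imply half-maximal potency below 2 µM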;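 further: 0% = DMSO untreated growth and 100% = chloroquine plus artemisinin killed control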); conditions: P. falciparum Dd2 in RBCs, LDH growth readout, 72 h; at 2 µM; active compounds read high
[2] = human hepatoma cell viability loss – ATP luminescence, cytotoxicity control for P. falciparum antimalarial project, primary screen (AID 2303;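 active means inhibition above 50%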;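 further: 0% = DMSO wells and 100% = digitonin-killed cells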); conditions: HepG2 viability, 24-48 h, at 10 µM, active compounds read high
[3] = molecular target: L-lactate dehydrogenase (Plasmodium falciparum (isolate CDC / Honduras)) (UniProt Q27743); assay: PfLDH activity inhibition – cell lysate, 3D7 strain, counter-screen for P. falciparum growth inhibition project (AID 2304);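 further: 0% = vehicle and 100% = reference inhibitor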; conditions: P. falciparum 3D7 crude extract, LDH APAD/NBT absorbance; at 2 µM; active compounds read high
[4] = inhibition of 3D7 malaria parasite growth – strain 3D7 (AID 2306);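 further: 0% = DMSO wells and 100% = chloroquine plus artemisinin control wells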; conditions: P. falciparum 3D7 erythrocytic growth, LDH absorbance, 72 h; at 2 µM; active compounds read high
[5] = molecular target: Calcium-dependent protein kinase 1 (Plasmodium falciparum (isolate 3D7)) (UniProt P62344); assay: PfCDPK1 kinase inhibitors, biochemical, TCAMS library (AID 1159585; cut-off not given, nearly all actives have IC50 up to about 0.98 µM;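 further: inhibitors leave more ATP so luminescence rises with inhibition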); conditions: recombinant PfCDPK1, Kinase-Glo ATP depletion luminescence
[6] = molecular target: Plasmodium falciparum protein kinase 6 (PK6, PF3D7_1337100) (UniProt Q8IDW1); assay: PfPK6 kinase inhibitors, biochemical, TCAMS library (AID 1159586); conditions: recombinant PfPK6, Kinase-Glo ATP depletion luminescence
[7] = molecular target: Protein kinase 7 (PK7), Plasmodium falciparum 3D7 (PF3D7_0213400) (UniProt Q7YTF7); assay: inhibition of Plasmodium PK7 catalytic activity – biochemical, TCAMS antimalarial set, Kinase-Glo luminescence (AID 1159587); conditions: recombinant PfPK7, Kinase-Glo ATP depletion luminescence
[8] = molecular target: Calcium-dependent protein kinase 4 (Plasmodium falciparum (isolate 3D7)) (UniProt Q8IBS5); assay: PfCDPK4 kinase inhibitors, biochemical, TCAMS library (AID 1159588; cut-off not given, nearly all actives have IC50 up to about 0.91 µM); conditions: recombinant PfCDPK4, Kinase-Glo ATP depletion luminescence
Sequence of Calcium-dependent protein kinase 4 (Plasmodium falciparum (isolate 3D7)) (Q8IBS5 whole entry, looked up): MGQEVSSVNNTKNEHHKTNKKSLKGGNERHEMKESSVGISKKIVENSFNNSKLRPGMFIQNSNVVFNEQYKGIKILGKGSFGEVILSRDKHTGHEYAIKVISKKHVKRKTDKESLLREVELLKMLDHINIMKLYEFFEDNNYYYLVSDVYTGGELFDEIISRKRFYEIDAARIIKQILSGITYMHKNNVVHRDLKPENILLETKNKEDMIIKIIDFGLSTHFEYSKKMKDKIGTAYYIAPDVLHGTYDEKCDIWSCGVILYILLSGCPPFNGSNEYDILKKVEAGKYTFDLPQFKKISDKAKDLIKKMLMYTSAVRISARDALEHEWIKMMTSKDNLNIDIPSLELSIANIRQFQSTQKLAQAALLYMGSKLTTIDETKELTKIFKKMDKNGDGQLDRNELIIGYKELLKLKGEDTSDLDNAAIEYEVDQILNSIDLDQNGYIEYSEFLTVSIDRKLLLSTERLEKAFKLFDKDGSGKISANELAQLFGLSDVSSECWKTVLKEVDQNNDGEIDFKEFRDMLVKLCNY

Sequence of Plasmodium falciparum protein kinase 6 (PK6, PF3D7_1337100) (Q8IDW1 1-305): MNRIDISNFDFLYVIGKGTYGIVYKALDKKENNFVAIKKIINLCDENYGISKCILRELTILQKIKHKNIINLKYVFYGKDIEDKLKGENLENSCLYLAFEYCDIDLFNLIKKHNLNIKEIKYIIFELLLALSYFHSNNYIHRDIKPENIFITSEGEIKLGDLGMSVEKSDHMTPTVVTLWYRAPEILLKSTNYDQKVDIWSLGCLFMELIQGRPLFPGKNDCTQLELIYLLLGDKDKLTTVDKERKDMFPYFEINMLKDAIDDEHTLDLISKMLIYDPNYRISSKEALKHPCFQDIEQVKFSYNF
Sequence of Calcium-dependent protein kinase 1 (Plasmodium falciparum (isolate 3D7)) (P62344 whole entry, looked up): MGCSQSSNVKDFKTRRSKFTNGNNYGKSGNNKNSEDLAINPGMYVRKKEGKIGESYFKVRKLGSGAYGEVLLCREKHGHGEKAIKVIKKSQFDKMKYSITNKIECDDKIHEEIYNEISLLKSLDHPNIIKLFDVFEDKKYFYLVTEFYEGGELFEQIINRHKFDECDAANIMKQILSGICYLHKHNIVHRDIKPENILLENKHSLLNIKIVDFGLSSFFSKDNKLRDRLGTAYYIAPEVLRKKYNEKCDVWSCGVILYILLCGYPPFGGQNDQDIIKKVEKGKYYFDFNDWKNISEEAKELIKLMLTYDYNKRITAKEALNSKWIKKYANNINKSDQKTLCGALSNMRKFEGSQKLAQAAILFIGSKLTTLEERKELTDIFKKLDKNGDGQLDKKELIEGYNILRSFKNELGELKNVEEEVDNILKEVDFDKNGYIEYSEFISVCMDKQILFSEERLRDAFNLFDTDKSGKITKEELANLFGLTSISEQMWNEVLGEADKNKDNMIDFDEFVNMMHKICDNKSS
Sequence of Protein kinase 7 (PK7), Plasmodium falciparum 3D7 (PF3D7_0213400) (Q7YTF7 1-343): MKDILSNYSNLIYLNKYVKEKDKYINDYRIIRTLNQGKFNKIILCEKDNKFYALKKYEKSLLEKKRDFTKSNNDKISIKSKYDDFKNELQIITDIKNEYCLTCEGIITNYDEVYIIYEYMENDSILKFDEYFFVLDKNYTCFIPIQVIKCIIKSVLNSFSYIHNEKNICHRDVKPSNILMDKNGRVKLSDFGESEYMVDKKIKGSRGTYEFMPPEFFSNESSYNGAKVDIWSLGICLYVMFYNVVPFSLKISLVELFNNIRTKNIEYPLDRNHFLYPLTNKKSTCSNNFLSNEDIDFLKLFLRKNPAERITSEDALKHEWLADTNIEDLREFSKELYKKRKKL
Sequence of L-lactate dehydrogenase (Plasmodium falciparum (isolate CDC / Honduras)) (Q27743 whole entry, looked up): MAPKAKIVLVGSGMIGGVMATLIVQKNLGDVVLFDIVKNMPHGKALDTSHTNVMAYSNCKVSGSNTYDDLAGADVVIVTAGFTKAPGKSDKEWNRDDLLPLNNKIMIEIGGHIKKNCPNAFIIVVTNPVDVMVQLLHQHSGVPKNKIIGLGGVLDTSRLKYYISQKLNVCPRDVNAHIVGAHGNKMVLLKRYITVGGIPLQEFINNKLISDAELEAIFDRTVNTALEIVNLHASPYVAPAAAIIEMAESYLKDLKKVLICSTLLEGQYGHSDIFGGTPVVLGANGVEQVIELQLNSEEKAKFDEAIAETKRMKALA

COc1ccc(CNC2Cc3ccccc3C2)cc1-c1ccc(S(=O)(=O)NCCN2CCCC2)c(F)c1
active: growth inhibition [1] 69% | growth inhibition [4] 101%
inactive: inhibition [2] 44% | inhibition [3] -6% | outcome [5] | outcome [6] | outcome [7] | outcome [8]

NC1CCCN(Cc2ccc(-c3ccc(-c4nc5ccc(F)cc5[nH]4)s3)cc2)C1 (stereo not given)
inactive: inhibition [2] 40% | inhibition [3] 1% | outcome [5] | outcome [6] | outcome [7] | outcome [8]
active: growth inhibition [1] 98% | growth inhibition [4] 100%

O=C(Nc1ccccc1)N(Cc1ccc(-c2ccc(CNC3CCCC3)cc2)cc1)C1CCN(Cc2ccccc2)CC1
inactive: inhibition [2] 34% | inhibition [3] -5% | outcome [5] | outcome [6] | outcome [7] | outcome [8]
active: growth inhibition [1] 61% | growth inhibition [4] 100%

CN1CCCC1CCOc1ccc2c(c1)N(C(=O)Nc1cc(Br)cc(C(F)(F)F)c1)CC2 (stereo not given)
active: growth inhibition [1] 97% | growth inhibition [4] 102%
inactive: inhibition [2] 13% | inhibition [3] -6% | outcome [5] | outcome [6] | outcome [7] | outcome [8]

COc1ccccc1-c1cc(C(=O)N2CCN(S(=O)(=O)c3ccc(C)cc3)CC2)[nH]n1
inactive: inhibition [2] -12% | inhibition [3] -4% | outcome [5] | outcome [6] | outcome [7] | outcome [8]
active: growth inhibition [1] 88% | growth inhibition [4] 88%

Cc1nc2c(=O)sc3ccccc3c2n1Cc1ccccc1
active: growth inhibition [4] 95%
inactive: growth inhibition [1] 26% | inhibition [2] -1% | inhibition [3] 1% | outcome [5] | outcome [6] | outcome [7] | outcome [8]

COc1ccc(CN2CCN(C(=O)c3cccs3)CC2)c(O)c1
active: growth inhibition [4] 97%
inactive: growth inhibition [1] 2% | inhibition [2] 7% | inhibition [3] 2% | outcome [5] | outcome [6] | outcome [7] | outcome [8]

Cc1cc(N2CCC(NS(=O)(=O)c3ccccc3)CC2)nc(Nc2cccc(C#N)c2)n1
active: inhibition [2] 52% | growth inhibition [4] 93%
inactive: growth inhibition [1] 29% | inhibition [3] 3% | outcome [5] | outcome [6] | outcome [7] | outcome [8]

CN1CCN(CCCN(Cc2cccc(-c3cccc(CNCCc4ccccc4)c3)c2)C(=O)Nc2ccccc2)CC1
active: growth inhibition [1] 82% | inhibition [2] 92% | growth inhibition [4] 97%
inactive: inhibition [3] 0% | outcome [5] | outcome [6] | outcome [7] | outcome [8]

N#Cc1cncc(-c2nc3c(N4CCC(Cc5ccccc5)CC4)cccc3n2CCNCc2ccccc2)c1
inactive: inhibition [2] 2% | inhibition [3] -1% | outcome [5] | outcome [6] | outcome [7] | outcome [8]
active: growth inhibition [1] 99% | growth inhibition [4] 99%

Cc1cc(N(C)C2CCN(CC3CCCCC3)C2)nc(Nc2ccc(Cl)cc2)n1 (stereo not given)
inactive: growth inhibition [1] 35% | inhibition [2] -3% | inhibition [3] -5% | outcome [5] | outcome [6] | outcome [7] | outcome [8]
active: growth inhibition [4] 98%

O=C(Nc1ccc(F)c(C(F)(F)F)c1)NC1CCN(CCCCCNC(=O)[C@@H]2C[C@H]2c2ccc(Cl)c(Cl)c2)CC1
inactive: growth inhibition [1] 16% | inhibition [3] 0% | outcome [5] | outcome [6] | outcome [7] | outcome [8]
active: inhibition [2] 96% | growth inhibition [4] 100%

NC(=NCCCCC1CCCCC1)c1cccc(C(N)=NCCCCC2CCCCC2)n1
inactive: growth inhibition [1] 19% | inhibition [3] 3% | outcome [5] | outcome [6] | outcome [7] | outcome [8]
active: inhibition [2] 99% | growth inhibition [4] 100%

CN1CCCN(Cc2ccc(-c3ccc(NC(=O)c4cccc(C#N)c4)cc3)cc2)CC1
active: growth inhibition [1] 67% | growth inhibition [4] 97%
inactive: inhibition [2] 46% | inhibition [3] -8% | outcome [5] | outcome [6] | outcome [7] | outcome [8]

COc1cccc(OC)c1C(=O)Nc1cccc(-c2nn3ccccc3c2-c2ccnc(Nc3cccc(F)c3)n2)c1
active: growth inhibition [4] 95%
inactive: growth inhibition [1] 38% | inhibition [2] 3% | inhibition [3] 8% | outcome [5] | outcome [6] | outcome [7] | outcome [8]

O=C(Nc1ccc(OC2CCN(Cc3ccc(F)cc3)CC2)c(Cl)c1)c1ccccc1
active: growth inhibition [1] 89% | growth inhibition [4] 90%
inactive: inhibition [2] 16% | inhibition [3] -4% | outcome [5] | outcome [6] | outcome [7] | outcome [8]

O=C(/C=C/c1ccc(Cl)c(Cl)c1)NCCCCCN1CCC(NC(=O)NCCc2ccccc2)CC1
inactive: growth inhibition [1] 7% | inhibition [2] 23% | inhibition [3] 2% | outcome [5] | outcome [6] | outcome [7] | outcome [8]
active: growth inhibition [4] 100%

O=C(NCc1ccc(Cl)cc1)c1ccc(C(=O)NCC2CCCN2CC2CCCCC2)cc1 (stereo not given)
inactive: growth inhibition [1] 10% | inhibition [2] 21% | inhibition [3] -11% | outcome [5] | outcome [6] | outcome [7] | outcome [8]
active: growth inhibition [4] 97%

O=C(Nc1ccsc1)Nc1cccc(-c2cccc(-c3nc4ccc(C(F)(F)F)cc4[nH]3)c2)c1
inactive: inhibition [3] -7% | outcome [5] | outcome [6] | outcome [7] | outcome [8]
active: growth inhibition [1] 101% | inhibition [2] 76% | growth inhibition [4] 102%

CN1CCC(Oc2ccc(CN3CC[C@H](NC(=O)c4cccc(C#N)c4)C3)c3ccccc23)C1 (stereo not given in full)
active: growth inhibition [4] 97%
inactive: growth inhibition [1] 30% | inhibition [2] 10% | inhibition [3] -1% | outcome [5] | outcome [6] | outcome [7] | outcome [8]

O=C1OC(c2ccccc2)(c2ccccc2)CN1C1CCN(Cc2ccc(O)c(Cl)c2)C1 (stereo not given)
active: growth inhibition [1] 93% | growth inhibition [4] 100%
inactive: inhibition [2] 10% | inhibition [3] 3% | outcome [5] | outcome [6] | outcome [7] | outcome [8]

COc1cc(F)c2ncc(Cl)c(C(O)CN3CCC(NC(=O)c4ccc5c(c4)NC(=O)CS5)CC3)c2c1 (stereo not given)
inactive: inhibition [2] 15% | inhibition [3] 1% | outcome [5] | outcome [6] | outcome [7] | outcome [8]
active: growth inhibition [1] 68% | growth inhibition [4] 98%

CN1CCN(c2ccnc3ccc(NC(=O)Nc4ccccc4Br)cc23)CC1
active: growth inhibition [1] 95% | growth inhibition [4] 100%
inactive: inhibition [2] 4% | inhibition [3] -3% | outcome [5] | outcome [6] | outcome [7] | outcome [8]

CC(C)COc1ccc(C(O)C(CN2CCCCC2)c2ccccc2)cc1 (stereo not given)
active: growth inhibition [1] 89% | growth inhibition [4] 93%
inactive: inhibition [2] 11% | inhibition [3] -11% | outcome [5] | outcome [6] | outcome [7] | outcome [8]

FC(F)(F)c1cc(CNCCCNc2nc3ccncc3[nH]2)ccc1Cl
inactive: growth inhibition [1] 15% | inhibition [2] 11% | inhibition [3] 2% | outcome [5] | outcome [6] | outcome [7] | outcome [8]
active: growth inhibition [4] 99%

Cc1cc(=O)c2cc(Oc3cccc(OC(F)(F)F)c3)ccc2[nH]1
active: growth inhibition [1] 80% | growth inhibition [4] 90%
inactive: inhibition [2] 9% | inhibition [3] 2% | outcome [5] | outcome [6] | outcome [7] | outcome [8]

Oc1c(C(Nc2ccccn2)c2ccco2)cc(Cl)c2cccnc12 (stereo not given)
active: growth inhibition [1] 65% | growth inhibition [4] 87%
inactive: inhibition [2] 41% | inhibition [3] 1% | outcome [5] | outcome [6] | outcome [7] | outcome [8]

CN(C)C1CCN(CC#Cc2cc3ncnc(Nc4ccc(OCc5cccc(F)c5)c(Cl)c4)c3s2)CC1
inactive: growth inhibition [1] 5% | inhibition [2] 34% | inhibition [3] -5% | outcome [5] | outcome [6] | outcome [7] | outcome [8]
active: growth inhibition [4] 85%

O=C(C=Cc1ccc(Cl)c(Cl)c1)NCCCCCN1CCCC(CCCNS(=O)(=O)c2ccc(Br)cc2)C1 (stereo not given)
inactive: growth inhibition [1] 5% | inhibition [2] 43% | inhibition [3] -2% | outcome [5] | outcome [6] | outcome [7] | outcome [8]
active: growth inhibition [4] 88%

O=C(Nc1ccc(Cl)cc1)c1cccc2[nH]c(C(F)(F)F)nc12
active: growth inhibition [1] 98% | inhibition [2] 84% | growth inhibition [4] 93%
inactive: inhibition [3] -6% | outcome [5] | outcome [6] | outcome [7] | outcome [8]

CCOc1cc(C(=O)N[C@@H](Cc2ccccc2)[C@H](O)CNCc2cccc(OC)c2)cc(N2CCCCS2(=O)=O)c1
inactive: inhibition [2] 3% | inhibition [3] 3% | outcome [5] | outcome [6] | outcome [7] | outcome [8]
active: growth inhibition [1] 94% | growth inhibition [4] 97%

Cc1cc(C)c(CON2C(N)=NC(N)=NC2(C)C)cc1C
inactive: inhibition [3] 2% | outcome [5] | outcome [6] | outcome [7] | outcome [8]
active: growth inhibition [1] 93% | inhibition [2] 65% | growth inhibition [4] 92%

COc1cccc(CCc2nc3c(N4CCC(Cc5ccccc5)CC4)cccc3n2CC2CNCCO2)c1 (stereo not given)
inactive: inhibition [2] 4% | inhibition [3] 4% | outcome [5] | outcome [6] | outcome [7] | outcome [8]
active: growth inhibition [1] 96% | growth inhibition [4] 94%

CC(C)(C)c1ccc(NC(=O)c2cccc(CN3CCCN(Cc4cccc(C#N)c4)CC3)c2)cc1
active: growth inhibition [4] 97%
inactive: growth inhibition [1] 12% | inhibition [2] 39% | inhibition [3] 4% | outcome [5] | outcome [6] | outcome [7] | outcome [8]

O=C(Nc1ccc2oc(-c3ccc(Cl)cc3Cl)nc2c1)c1ccc([N+](=O)[O-])o1
inactive: inhibition [2] 39% | inhibition [3] 3% | outcome [5] | outcome [6] | outcome [7] | outcome [8]
active: growth inhibition [1] 78% | growth inhibition [4] 95%

Cc1cc(N[C@@H](CC(C)C)C(=O)NC2CCCC2)nc(NCc2ccccc2C)n1
active: growth inhibition [4] 98%
inactive: growth inhibition [1] 44% | inhibition [2] 2% | inhibition [3] -3% | outcome [5] | outcome [6] | outcome [7] | outcome [8]

O=C(CCCc1ccccc1)Nc1cccc(N2CCC(N3CCN(c4ccccc4O)CC3)CC2)c1
active: growth inhibition [4] 98%
inactive: growth inhibition [1] 41% | inhibition [2] 31% | inhibition [3] -1% | outcome [5] | outcome [6] | outcome [7] | outcome [8]

CC(C)N1CCN(C(=O)c2ccc(CN(C)CCCN3CCN(c4cccc(Cl)c4Cl)CC3)s2)CC1
inactive: growth inhibition [1] 35% | inhibition [3] 3% | outcome [5] | outcome [6] | outcome [7] | outcome [8]
active: inhibition [2] 74% | growth inhibition [4] 94%

Cc1cc(C)cc(CC(=O)N2CCC(n3c(C)nc4ccc(C)cc43)CC2)c1
inactive: inhibition [3] 6% | outcome [5] | outcome [6] | outcome [7] | outcome [8]
active: growth inhibition [1] 100% | inhibition [2] 52% | growth inhibition [4] 100%

O=S(=O)(c1ccccc1C(F)(F)F)C1C[C@H]2CC[C@@H](C1)N2S(=O)(=O)c1ccc(Cl)c(C(F)(F)F)c1 (stereo not given in full)
active: growth inhibition [1] 99% | growth inhibition [4] 97%
inactive: inhibition [2] 4% | inhibition [3] -3% | outcome [5] | outcome [6] | outcome [7] | outcome [8]

— PubChem BioAssay
